In the supplement of paper PMC6555819:

How the values were obtained:
Assay in all cases: PBM binding z-score (relative to random genomic background probes); higher = stronger binding; sequences stand for … in GC…GCGATTGACAGCGTAGAATGAAGG
[1] = test system: FXR:RXRa (NR concentration 270 nM, RXRa partner concentration 90 nM)
In short: (§1)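 Probes were double-stranded and carried 34-nt variable regions with direct-repeat seeds, single-nucleotide variants, half-site ablations and random human genomic background sequences, printed on custom Agilent 4×180K protein-binding microarrays. Arrays were incubated 1 h with ligand-free nuclear receptor dimers in PBS pH 7.4, 2% milk, 0.02% Triton X-100, 1 mM DTT, 0.2 mg/mL BSA and 0.4 mg/ml salmon testes DNA. Antibodies against each partner (one per run) detected binding, and scanned fluorescence was regression-normalized. Binding z-scores use the random background probes as reference.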

[2] = test system: LXRa:RXRa (NR concentration 270 nM, RXRa partner concentration 90 nM)
In short: as §1

[3] = test system: LXRa homodimer (NR concentration 270 nM)
In short: as §1

[4] = test system: LXRb:RXRa (NR concentration 270 nM, RXRa partner concentration 90 nM)
In short: as §1

[5] = test system: LXRb homodimer (NR concentration 270 nM)
In short: as §1

[6] = test system: PPARa:RXRa (NR concentration 270 nM, RXRa partner concentration 90 nM)
In short: as §1

[7] = test system: PPARg:RXRa (NR concentration 180 nM, RXRa partner concentration 90 nM)
In short: as §1

[8] = test system: PPARg:RXRa 270nM:90nM, anti-RXR (NR concentration 270 nM, RXRa partner concentration 90 nM)
In short: as §1

[9] = test system: PPARg:RXRa 30nM:10nM, anti-RXR (NR concentration 30 nM, RXRa partner concentration 10 nM)
In short: as §1

[10] = test system: PPARg:RXRa 90nM:30nM, anti-RXR (NR concentration 90 nM, RXRa partner concentration 30 nM)
In short: as §1

[11] = test system: PPARg:RXRa DBDmut IVT, anti-RXR (DBD mutation: RXRa K156A/R161A, NR concentration 270 nM, RXRa partner concentration 90 nM)
In short: as §1

[12] = test system: PPARg:RXRa IVT, anti-PPARg (NR concentration 270 nM, RXRa partner concentration 90 nM)
In short: as §1

[13] = test system: PPARg DBDmut:RXRa IVT, anti-PPARg (DBD mutation: PPARg1 K132A/R137A, NR concentration 270 nM, RXRa partner concentration 90 nM)
In short: as §1

[14] = test system: PPARg DBDmut IVT, anti-PPARg (DBD mutation: PPARg1 K132A/R137A, NR concentration 270 nM)
In short: as §1

[15] = test system: PPARg homodimer (NR concentration 180 nM)
In short: as §1

[16] = test system: PXR:RXRa (NR concentration 270 nM, RXRa partner concentration 90 nM)
In short: as §1

[17] = test system: PXR homodimer (NR concentration 270 nM)
In short: as §1

[18] = test system: RARa:RXR (NR concentration 270 nM, RXRa partner concentration 90 nM)
In short: as §1

[19] = test system: RARa homodimer (NR concentration 270 nM)
In short: as §1

[20] = test system: RARb:RXRa (NR concentration 270 nM, RXRa partner concentration 90 nM)
In short: as §1

| Sequence | PBM binding z-score [1] | PBM binding z-score [2] | PBM binding z-score [3] | PBM binding z-score [4] | PBM binding z-score [5] | PBM binding z-score [6] | PBM binding z-score [7] | PBM binding z-score [8] | PBM binding z-score [9] | PBM binding z-score [10] | PBM binding z-score [11] | PBM binding z-score [12] | PBM binding z-score [13] | PBM binding z-score [14] | PBM binding z-score [15] | PBM binding z-score [16] | PBM binding z-score [17] | PBM binding z-score [18] | PBM binding z-score [19] | PBM binding z-score [20] |
| --- | --- | --- | --- | --- | --- | --- | --- | --- | --- | --- | --- | --- | --- | --- | --- | --- | --- | --- | --- | --- |
| ACAGACAGGTGATGAAGGTAATTCAGGCTATCAT | -0.202 | -0.317 | -0.115 | -0.471 | -0.286 | 0.215 | 0.583 | -0.256 | 0.0788 | -0.356 | 0.125 | 0.521 | 0.823 | 0.3 | 0.3 | -0.0311 | -0.169 | 0.367 | 0.165 | 0.161 |
| GCTAGTTGGTCAGTAAAAGGTCACCCACCGGTCG | 3.38 | 4.1 | 4.23 | 3.6 | 0.649 | 4.11 | 2.48 | 4.29 | 2.04 | 3.67 | 0.689 | 2.81 | 0.204 | -0.0831 | 5.31 | 4.84 | 1.27 | 5.99 | 3.9 | 4.28 |
| ATCTCTAGGTAAGACTCAGTTCAGTGCAGAACGC | 0.385 | 0.334 | 0.807 | 0.371 | 0.594 | 0.349 | 0.209 | 0.0288 | 0.281 | 0.195 | 1.92 | 1.08 | 0.985 | 1.26 | 1.53 | 1.14 | 1.56 | 0.346 | 1.16 | 0.33 |
| CCTACTGGGCCACGATAGGTCATTGATTCAGTGA | 0.91 | 3.95 | 1.66 | 1.74 | -0.503 | 2.79 | 2.44 | 3.11 | 0.577 | 1.86 | 5.57 | 5.44 | 0.89 | -0.512 | 1.33 | 1.49 | 0.172 | 2.14 | 0.152 | 2.06 |
| TATCCTAGGTCATGCGGGCCAGTATAGTGTCGGC | 4.73 | 5.7 | 4.76 | 2.7 | 2.07 | 4.14 | 3.92 | 3.74 | 1.55 | 2.88 | 3.98 | 4.97 | 1.6 | 1.66 | 1.75 | 2.04 | 0.212 | 2.76 | -0.133 | 3.9 |
| GCCGCTAGGTCAACTGATGGTCAGCTAAAGCTCG | 3.97 | 3.16 | 0.212 | 1.89 | -0.472 | 3.71 | 2.44 | 3.07 | 0.658 | 1.82 | 4.39 | 3.8 | -0.418 | -0.213 | 1.56 | 1.55 | -0.4 | 3.04 | 0.102 | 4.35 |
| TCTTGTAGATCAACAGGAGGTTTAGAAAGATCGA | -0.117 | -0.19 | -0.342 | 0.0269 | -0.559 | 0.152 | -0.195 | 0.953 | 2.59 | 1.93 | 1.64 | 0.449 | 0.726 | 0.199 | 0.11 | -0.0955 | -0.425 | 0.104 | -0.667 | -0.271 |
| ATCGTAAGGTCGAGGTGAGTATAGAGAAAGGGAA | 2.64 | 1.91 | 0.0142 | 1.68 | 0.624 | 3.02 | 1.53 | 1.72 | 0.505 | 1.27 | -0.153 | 1.72 | 1.12 | 1.14 | 1.07 | 1.68 | 0.189 | 2.17 | 0.395 | 3.22 |
| CCGATTAGTTGACCATAAGGGCAACCGAAGCTCG | 0.669 | 0.102 | -0.113 | 0.217 | -0.191 | 0.52 | 0.357 | 0.312 | -0.22 | 0.0545 | 0.626 | 0.151 | 0.0233 | -0.144 | 0.907 | 0.523 | 0.00458 | 0.703 | 0.65 | 1.46 |
| AGCTCTAGGTAACCAAGTTCAGTGAATGCCGAAC | -0.0702 | 0.208 | 0.46 | 0.265 | -0.228 | 0.481 | 0.22 | 0.513 | -0.0768 | -0.252 | 3.96 | 2.07 | -0.276 | -0.0149 | 0.421 | 1.53 | 1.74 | 0.198 | -0.119 | 0.793 |
| TCTTGTAGTTCAATAGAGGTTAAGAAAGTGCGCT | 2.33 | 5.37 | 2.45 | 3.06 | 0.28 | 2.28 | -0.0212 | 1.83 | 2.94 | 2.06 | 1.53 | 0.937 | 0.563 | 1.1 | 1.14 | 4.2 | 1.73 | 2.4 | 0.814 | 2.22 |
| AGAATGAGGTTATTAAGATAAGGGAATTGCGGTC | 1.33 | 1.59 | -0.0371 | 1.08 | -0.0386 | 2.64 | 1.47 | 1.65 | 0.732 | 0.962 | 2.05 | 2.31 | 1.03 | 0.188 | 0.58 | 0.886 | 0.278 | 1.24 | 0.541 | 1.23 |
| TCTAGTTGGTGAAAGGTCACACACTCGAAATGCG | 5.7 | 5.73 | 3.63 | 5.31 | 1.6 | 6.32 | 10.8 | 9.75 | 9.91 | 11.4 | 2.69 | 5.86 | 2.76 | 2.05 | 7.7 | 5.97 | 2.06 | 7.3 | 4.58 | 4.79 |
| CCGACTGGGGCAGAAAGGTAACCATACCATCCGG | -0.151 | -0.447 | -0.528 | -0.363 | -1.18 | 0.647 | 1.05 | 1.25 | -0.0627 | 0.913 | 1.07 | 1.73 | -0.318 | -1.27 | 0.0459 | -0.419 | -0.488 | -0.0683 | -0.0732 | 0.706 |
| CGTACAAGGTCAGCAGGTCAGTGAAAGCGACGTG | 6.31 | 4.3 | 0.745 | 3.29 | -0.00943 | 5.32 | 5.54 | 5.17 | 1.99 | 3.64 | 3.86 | 4.79 | 1.35 | 0.315 | 3.51 | 3.82 | 0.382 | 5.17 | 1.11 | 5.23 |
